The supplement of paper PMC6555819

What was measured:
Test in all cases: PBM binding z-score (relative to random genomic background probes); higher = stronger binding; sequences stand for … in GC…GCGATTGACAGCGTAGAATGAAGG
[1] = test system: RARb homodimer (NR concentration 270 nM)
Procedure, shortened: (§1)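 On custom Agilent 4×180K arrays, double-stranded probes with 34-nt variable regions carried direct-repeat seeds, single-nucleotide variants, half-site ablations or random human genomic background. Ligand-free nuclear receptor dimers were applied for 1 h, and binding was read with antibodies against each partner (one per run). Binding z-scores come from regression-normalized fluorescence, with the random background probes as reference.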

[2] = test system: RARg:RXRa (NR concentration 270 nM, RXRa partner concentration 90 nM)
Procedure, shortened: as §1

[3] = test system: RARg homodimer (NR concentration 270 nM)
Procedure, shortened: as §1

[4] = test system: RXRa DBDmut IVT, anti-RXR (DBD mutation: RXRa K156A/R161A, NR concentration 90 nM)
Procedure, shortened: as §1

[5] = test system: RXRa homodimer (NR concentration 180 nM)
Procedure, shortened: as §1

[6] = test system: THRa:RXRa (NR concentration 90 nM, RXRa partner concentration 90 nM)
Procedure, shortened: as §1

[7] = test system: THRa homodimer (NR concentration 90 nM)
Procedure, shortened: as §1

[8] = test system: VDR:RXRa (NR concentration 270 nM, RXRa partner concentration 90 nM)
Procedure, shortened: as §1

[9] = test system: VDR homodimer (NR concentration 270 nM)
Procedure, shortened: as §1

Row | Sequence | PBM binding z-score [1] | PBM binding z-score [2] | PBM binding z-score [3] | PBM binding z-score [4] | PBM binding z-score [5] | PBM binding z-score [6] | PBM binding z-score [7] | PBM binding z-score [8] | PBM binding z-score [9]
1 | GCATATAGGTAATACAAGGTGAAAGTGCGATTGT | 0.903 | 0.659 | 0.584 | 0.39 | 0.992 | 4.13 | 1.19 | 0.469 | 0.133
2 | CCTTACGGGTGACTCCAGGTTATAGCATCGGAGT | 0.532 | 0.648 | 0.639 | -0.594 | 0.973 | 3.65 | 0.215 | 0.497 | 0.0105
3 | TCTTGTAGATCAAAGGTTAAGTAAGCCGAAGCCT | 1.76 | 2.18 | 1.14 | 0.911 | 3.27 | 1.92 | -0.293 | 2.04 | -0.446
4 | ATATGTAGGTTATCGGGTCCTTCAGTTTGCGCAT | 0.87 | 0.677 | 0.506 | 0.751 | 0.855 | 0.708 | 0.719 | 3.81 | 1.51
5 | TATACAGGCTCAAAGGCCAGAGTACGAATGTCGA | 0.737 | 0.637 | 0.897 | -0.662 | 0.521 | -0.176 | -0.638 | -0.106 | 0.383
6 | ATCGAAAGGTCGAAGGTGGGTATACCCACCCGAA | 2.02 | 3.9 | 3.4 | 0.146 | 4.23 | 1.81 | -0.334 | 2.54 | 0.567
7 | GGTACAGGGTCAAGGCCAGAGTACGCGTATTGAT | 3.76 | 5.41 | 5.03 | 1.78 | 5.91 | 3.58 | 1.26 | 4.52 | 2.94
8 | AATGCAGGGTCATCGTAGGCCAGAGTACGCACAG | 3.56 | 5.5 | 4.83 | 3.37 | 6.16 | 4.6 | 0.92 | 5.1 | 3.45
9 | CAGACAGGGTCAGCTAGGCCAGAGTAGGGACGGC | 3.06 | 4.3 | 4.64 | 1.59 | 4.42 | 3.01 | 0.505 | 3.81 | 0.912
10 | CAAACTAGGTCAAAGGTGAAAGTCGAGCCAACCA | 3.44 | 6.43 | 4.84 | 2.14 | 7.81 | 3.65 | 1.03 | 4.04 | 1.05
11 | TCGAGTAGGTTACAAATGGGGCATTCAGCTTTCT | 0.369 | 0.68 | 0.323 | 0.884 | 0.39 | 0.1 | -0.394 | 0.216 | -0.133
12 | TATACAGGGTCAAAGGCCAGAGTTCGAATGTCGA | 3.91 | 5.81 | 5.41 | 3.27 | 7.53 | 3.61 | 1.03 | 5.34 | 4.77
13 | TGCATGAGGTTATAAGATCAGGGAACGTTGCAAA | 0.168 | 1.64 | 1.08 | 1.32 | 1.84 | 1.93 | 0.273 | 1.01 | 0.679
14 | ACAGACAGGTGATTAAGGTAACTCAGGCTATCAT | 0.49 | 0.29 | 0.554 | 0.282 | 0.366 | 2.77 | 1.93 | 0.713 | 0.0908
15 | ATTGAAAGGTCGAGGTGAGTATAGAGAAAGGGAA | 3.09 | 4.26 | 4.24 | 1.13 | 4.51 | 3.18 | 1.04 | 2.87 | 1.18
16 | CCGACTGGGGCGGAAAGGTTACCATACCATCCGG | 2.17 | 1.49 | 0.882 | -1.21 | 1.76 | 1 | -0.282 | 1.02 | -0.201
17 | CATACAGGGTCAGCTAGGCCAGACTAGGGACGGC | 3.19 | 4.5 | 4.67 | 1.37 | 3.99 | 3.16 | 1.06 | 3.86 | 1.2
18 | TCTCGGAGGACACGAAAGGTCAGAGTTCGACATC | 5.05 | 5.04 | 5.71 | 1.45 | 5.12 | 3.77 | 1.57 | 4.18 | 3.65
19 | ATACCATGGTGATCGTGAGGTCGTTGATACTAAC | 1.18 | 0.425 | 0.264 | 0.547 | 0.893 | 2.48 | 1.85 | 2.03 | 2.87
20 | CATAGCAGGCCAATCTGGGTCACTCAAGGCTTGA | 1.85 | 1.44 | 1.57 | -0.0976 | 1.09 | 3.69 | 0.366 | 0.95 | -0.0851
21 | CCGACTGGGGCAAAGGTTACCAAACTCAGTACGA | 2.24 | 3.53 | 1.67 | -0.134 | 3.74 | 1.98 | -0.144 | 1.91 | 0.318
22 | TCATATAGGTAAATGCTAGGTGATAGTCCGATCT | -0.0324 | 0.496 | 0.457 | 1.37 | 0.854 | 0.78 | 0.138 | 0.757 | 0.168
23 | AGAATGAGGTTATACGTAGATCAGCGAAGAAAGT | 0.428 | 1.76 | 0.909 | 1.41 | 2.13 | 1.99 | 0.0645 | 0.978 | 0.803
24 | TTACCAAGGTGAAAGGTCGTTGTTGCACGCCTTG | 2.51 | 3.79 | 1.79 | 0.868 | 5.4 | 3.45 | 1.38 | 3.24 | 1.08
25 | GCTCGGAGGGCAAGGTCAGAGCTTTGTCCGTAGA | 3.27 | 3.7 | 3.86 | 0.857 | 2.93 | 2.76 | 0.825 | 1.72 | 0.967
26 | ACAGACTGGTGATGAAGGTAACTCAGGCTATCAT | -0.356 | -0.329 | 0.0364 | -0.417 | -0.393 | 0.478 | -0.264 | -0.35 | -0.921

Row | Sequence | PBM binding z-score [1] | PBM binding z-score [2] | PBM binding z-score [3] | PBM binding z-score [4] | PBM binding z-score [5] | PBM binding z-score [6] | PBM binding z-score [7] | PBM binding z-score [8] | PBM binding z-score [9]
27 | CAAACTAGGTCAAGAGGTCAGAGTCCGCTTCCCG | 5.42 | 7.29 | 7.22 | 2.53 | 6.9 | 3.88 | 2.15 | 4.89 | 3.34
28 | CCCGAAAGGTCGTGCTCAGGTGAGTATACCAAAC | 2.89 | 5.06 | 4.02 | 2.2 | 4.95 | 4.1 | 1.71 | 3.47 | 1.48
29 | CGAACGAGGGCATGAGTAGATAGCAAATGCCGAT | 0.586 | 1.22 | 1.57 | 2.03 | 0.713 | 0.742 | -0.437 | 0.5 | 0.55
30 | ATCTCTAGGGAACCAAGTTCAGTGAATGCCGAAC | 1.21 | 0.277 | 0.53 | 0.569 | 0.332 | 0.497 | -0.301 | 2.1 | 2.58
31 | ATCTCTAGGTAATACTCAGTTCAGTGAAGAACGC | 1.14 | 0.732 | 0.671 | 0.98 | 0.582 | 1.37 | 1.33 | 1.55 | 1.89
32 | CGACCTAGGTCAAGGACAGTGAATCTCCGCACGC | 3.02 | 4.65 | 4.69 | 1.82 | 3.41 | 3.39 | 2.25 | 1.96 | 0.294
33 | CCTATTAGTTGACCATAAGGGCAACAGAAGCTCG | 1.77 | 1.46 | 1.16 | 0.685 | 0.825 | 1.76 | 1.15 | 0.519 | 0.832
34 | ATCTCTACGTAACCAAGTTCAGTGAATGCCGAAC | 1.18 | 0.251 | 0.741 | 0.846 | 0.369 | 0.592 | 0.325 | 1.17 | 2.27
35 | ACTAGCAAGCCAAGTTTGGGTCACTCAAACAAAG | 1.51 | 0.717 | 0.562 | -0.45 | 0.557 | 2.09 | 0.807 | 0.188 | -0.115
36 | TATACAGGGTCAAAGGCCTGAGTACGAATGTCGA | 3.17 | 5.49 | 4.87 | 2.89 | 6.3 | 3.28 | 0.678 | 4.53 | 3.41
37 | CCGACTGGGGCAAGATTACCATAACGCACAGCCA | 0.349 | 0.185 | 0.477 | -0.0134 | 0.0853 | -0.474 | -0.565 | -0.621 | -0.566
38 | TAGCCTAAGTCATTCAGGGGCCAGTATAGAAAGC | 0.772 | 1.72 | 0.386 | -0.0569 | 0.191 | 0.835 | -0.418 | -0.0562 | -0.452
39 | TGAATGAGGTTATAAGATCAGGGCACGTTGCAAA | 1.02 | 1.74 | 1.28 | 0.591 | 2.05 | 2.4 | 0.785 | 1.21 | 0.892
40 | GGAACGAGGGCAAGTTCATAGCAGAGTTTGATGG | 2.84 | 2.99 | 3.16 | 3.64 | 2.16 | 2.35 | 0.375 | 3.9 | 5.08
41 | CAGCCTAGGTCAGGGCCAGTACAGGAGGAACGTT | 2.81 | 3.02 | 3.74 | -0.352 | 1.45 | 2.02 | 0.539 | 0.635 | -0.209
42 | AGAATGAGGTTATTAAGATCGGGGAATTGCGGTC | 0.767 | 0.927 | 0.627 | 2.18 | 1.38 | 2.2 | 0.74 | 1.98 | 1.27
43 | GCTTGTGGATCAAGGTTAAGAAAGACTAAGCTAA | 0.362 | 0.34 | 0.12 | 0.0412 | 0.848 | 1.27 | -0.23 | 0.111 | 0.00536
44 | TCTTGTAGATCAACAGGAGGTTAAGCAAGATCGA | 0.427 | 0.916 | 0.301 | 0.224 | 1.01 | 1.24 | -0.612 | 0.529 | -0.456
45 | TCTTGTAGATTAAAGGTTAAGAAAGCCGAAGCCT | 1.05 | 1.04 | 0.588 | 0.892 | 1.99 | 1.09 | -0.228 | 1.09 | 0.123
46 | CGAACTAGGTCAAGGGCAGTGAATCTCCGCACGC | 3.25 | 3.74 | 4.64 | 1.59 | 2.35 | 2.98 | 0.986 | 1.4 | 0.718
47 | GTACCAAGGTGAATAGGTGGTTGATGAGTAGGCG | 0.863 | 0.652 | 0.628 | -0.536 | 0.63 | 1.3 | 0.799 | -0.165 | -0.0991
48 | CCTTACGGGTCACTCCAGGTTATCGCATCGGAGT | 3.25 | 4.44 | 4.23 | 1.07 | 4.36 | 5.13 | 0.863 | 4.2 | 1.57
49 | GCGACTGGGGCATCAGCCGGTTACCATAACTTAA | 0.131 | 0.11 | 0.063 | -0.636 | -0.543 | -0.0849 | -0.579 | -0.669 | -0.974
50 | GCGACTGGGGCATCAGCGGGTTACCATAACTTAA | 0.625 | 0.738 | 0.196 | -0.276 | 0.347 | 0.628 | -0.267 | -0.262 | -0.158
51 | TCGAGTTGGTCAAAGGTCACACACTCGAAATGCG | 4.92 | 6.93 | 5.89 | 2.1 | 8.01 | 3.94 | 1.19 | 5.56 | 2.78
52 | CCTATTAGTTGACCATAAGGGCTACCGAAGCTCG | 1.04 | 0.591 | 0.633 | 0.659 | 0.214 | 0.318 | 0.305 | 0.25 | 0.787
